In the library only some 6.5% were active in any assay of this set; here they are far more common.
DPM-DC inhibit – S. pneumoniae DPM-DC inhibitors, primary screen, biochemical, PK/LDH-coupled NADH fluorescence; diphosphomevalonate decarboxylase (Streptococcus pneumoniae D39); 65,000 tested, 0.49% active; AID 556, 2006; calls only at 10 µM; purified DPM-DC;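 active = the 320 compounds with the highest percent inhibition in the single-dose primary screen, excluding strongly autofluorescent ones, cut at about 32% in these data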;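 also: kinetic rate of NADH fluorescence loss reporting ADP formed by the decarboxylase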
Spn PMK inh – S. pneumoniae PMK inhibitors, primary screen, biochemical, mevalonate pathway, pilot trial included; 65,000 tested, 0.49% active; inhibition, % at 10 µM; purified PMK, PK/LDH-coupled NADH absorbance 340 nm; phosphomevalonate kinase (Streptococcus pneumoniae D39);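 active = top-ranked compounds by inhibition in the single 10 µM screen, taking a fixed number of the strongest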;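 also: 0% = full reaction with DMSO carrier and 100% = background rate without enzyme reaction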
Autofluor 339 – intrinsic fluorescence of library compounds, ex339/em460 – biochemical, MLSMR library, data from DPM-DC assay, artefact control, profiling panel | compound autofluorescence, ex339/em460 nm, NADH buffer; stronger effect = higher value; 1 = no-compound wells, NADH background | fluorescence fold increase at 10 µM | 65,000 tested, 5.5% active | AID 709, 2007;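 active = at 10 µM, mean starting fluorescence two-fold or more over control wells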;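 also: signal is the first read of a kinetic run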
A340 absorber – compound light absorbance at 340 nm, profiling panel, artefact control, biochemical, MLSMR library, data from PS, PMK, MK assays; fold change at 10 µM; compound absorbance at 340 nm, fold over control; 65,000 tested, under 10 active;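 active = at 10 µM dose, initial 340 nm absorbance at least 2 fold that of control wells; inactive = change under 2 fold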;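 also: initial absorbance extrapolated from kinetic A340 decline of NADH oxidation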
MK inhibit – S. pneumoniae MK inhibitors, primary screen, biochemical, PK/LDH-coupled NADH absorbance; mevalonate kinase [Streptococcus pneumoniae D39]; purified MK, PK/LDH-coupled NADH absorbance 340 nm; inhibition, % at 10 µM; 65,000 tested, 0.48% active;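 active = ranked among the strongest by inhibition in the single 10 µM screen, a fixed top-ranked set picked for dose follow-up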
NADH coupling – inhibitors of PK/LDH coupling enzymes, profiling panel, artefact control, biochemical, MLSMR library; 65,000 tested, 0.02% active; IC50, µM (series often up to 10 µM), inactives show at the highest dose inhibition; AID 774, 2007; coupled PK/LDH NADH assays, four targets;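 active = single-dose screening hits from any of four coupled enzyme assays that gave an IC50 when retested across doses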;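 also: the DPM-DC format reads NADH fluorescence rather than 340 nm absorbance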
* marks the source's active call; other numbers are inactive results; i = inactive; x = no result shown; + = active, no number; [ ] = remark or other dose.

SMILES	DPM-DC inhibit	Spn PMK inh	Autofluor 339	A340 absorber	MK inhibit	NADH coupling
CCOC(=O)c1cc2c(=O)n3cccc(C)c3nc2n(C)c1=N	i	5	1.1	1.1	5	3%
COc1ccc(-c2cn3ccccc3n2)cc1OC	x	4	4*	1	16	10%
CN(C)c1ccc(CNCCC2(O)CCOC(C)(C)C2)cc1 (stereo not drawn)	i	61*	1.1	1	41*	11%
C=CCn1c(N)c(C(=O)OCCC)c2nc3ccccc3nc21	x	18	3.6*	1.1	2	10%
COc1ccc2cc3cc(C(=O)NCCN4CCN(c5ccccc5F)CC4)oc3nc2c1	x	14	5.1*	1.1	3	9%
O=S(=O)(NCCOCC(F)(F)C(F)F)c1ccc2oc3ccccc3c2c1	i	0	1.1	1.1	2	1%
COc1ccc(-c2c(NC(C)=O)n(C)c3ccccc3c2=O)cc1	x	11	3.8*	1.1	9	10%
Cc1cc(NC(=O)Cn2cc(C(F)(F)F)cc(Cl)c2=O)no1	i	12	1.1	1	0	4%
Cc1cc(NCCOCCO)n2ncc(-c3ccc(Cl)cc3)c2n1	i	9	2.6*	1	11	15%
O=C(NCc1ccco1)c1cc2ccccc2o1	i	0	1	1	0	0%
CCn1c(=O)c(-[n+]2ccccc2)c(O)c2ccccc21	i	14	1.1	1	12	9%
Cc1ccc(-c2noc(CN3C(C)CCCC3C)n2)cc1 (stereo not drawn)	i	15	1.1	0.99	11	5%
c1ccc(NC(=NCc2ccco2)c2ccccc2)cc1	i	27*	1.1	1	0	9%
COc1ccccc1-c1ccc(=O)n(CC(=O)NC(C)(C)C)n1	i	9	1.1	1	2	4%
CCC(C)NC(=O)CSc1nc2ccc(N3CCOCC3)cc2c(=O)n1CCc1ccccc1 (stereo not drawn)	i	11	2.3*	0.99	10	10%
CC(C)(C)NC(=O)CSc1nccn1Cc1ccccc1	i	12	1.1	0.99	6	6%
COc1cc2cc(CN(Cc3cccnc3)C(=O)NCc3ccccc3)c(=O)[nH]c2cc1OC	x	6	4.8*	1.2	8	7%
COc1ccc2cc3cc(C(=O)NCc4ccccn4)oc3nc2c1	x	6	5.1*	1.1	0	3%
c1coc(-c2nc(-c3ccco3)c(-c3ccco3)nc2-c2ccco2)c1	x	16	2.2*	1.1	16	16%
Cc1c(C(=O)Nc2ccc(F)cc2)oc2ccc(S(=O)(=O)N3CCCC3)cc12	i	12	1.1	1	7	7%
O=c1[nH]c2ccccc2nc1C(F)(F)C(F)F	x	4	2.1*	1.1	6	5%
O=C(Nn1cnnc1)c1cc2cc(Br)ccc2oc1=O	i	9	1.2	1.1	9	9%
CCC(=O)Nc1ccc2c(c1)C(=O)N(C1CCCCC1)C2=O	x	7	3.9*	1.1	1	4%
CC1(C)OC(=O)N(Cc2ccco2)C1(C)O (stereo not drawn)	i	12	1	0.97	8	7%
O=C(Cn1ncc2c(=O)oc3ccccc3c21)NC1CC1	i	10	1.1	0.99	3	4%
Cc1cccc2cc(C#N)c(NCCNC(=O)NC3CCCCC3)nc12	i	12	2.1*	1	6	6%
CCOC(=O)N1CCN(c2ncnc3c2oc2nc(C)c4c(c23)CC(C)(C)OC4)CC1	i	3	1.2	1	5	3%
Cc1cc(NCCCN2CCOCC2)n2c(nc3ccccc32)c1C#N	x	8	5*	1	22	15%
CCOC(=O)COc1ccc2c(c1)C(=O)CC1(CCN(C(C)=O)CC1)O2	x	19	4.8*	1	0	10%
Cc1nc2oc3c(NCc4ccccc4)ncnc3c2c2c1COC(C)(C)C2	i	0	2.5*	1	7	9%

Source: PubChem BioAssay (SRMLSC)
